Inconclusive results are not listed. The source made the active and inactive calls. Unless noted, the call rests on the fitted dose curve; in most records, active means well fitted curve in the direction sought with a large enough effect in the repeat runs; inconclusive means weak or mixed curves; inactive means no such curve, though single readings can be large; an effect the other way counts as inactive or inconclusive.
Experiments:
[1] = qHTS assay for small molecules that induce genotoxicity in human embryonic kidney cells expressing luciferase-tagged ATAD5 (AID 651632); further: nearly all actives have a fitted effect of over 15% in size
Method in brief: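 Increased luciferase signal from ATAD5-tagged reporter cells indicates DNA-damage-driven ATAD5 induction. HEK293T cells are treated for 16 hr at 37C before detection with Amplite.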

[2] = qHTS assay for small molecule agonists of the p53 signaling pathway - cell viability (AID 651633; calls by dose curve;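 further: p53RE-bla HCT reporter cells with a stable beta-lactamase p53 reporter; series mostly up to about 83 µM; nearly all actives have a fitted effect of over 30% in size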)
Method in brief: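 p53RE-bla cells, seeded at 4,000 per well and rested 5 h at 37 C/5% CO2, received compounds in DMSO for 16 h at 37 C. CellTiter-Glo was then added, and luminescence was read after 30 min at room temperature to gauge cytotoxicity.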

[3] = qHTS assay for small molecules that induce genotoxicity in human embryonic kidney cells expressing luciferase-tagged ATAD5 - cell viability (AID 651634; calls by dose curve; further: nearly all actives have a fitted effect of over 25% in size)
Method in brief: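 Cytotoxicity counterscreen in HEK293T cells bearing an ATAD5-luciferase reporter: live-cell protease activity measured by CellTiter-Fluor fluorescence after 15.5 hr compound exposure.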

[4] = qHTS assay for small molecule disruptors of the mitochondrial membrane potential - cell viability (AID 720634; calls by dose curve;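 further: human HepG2 liver cancer cells; series mostly up to about 83 µM; nearly all actives have a fitted effect of over 20% in size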)
Method in brief: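 After overnight attachment at 37 C, HepG2 cells received compound or DMSO vehicle for 1 hr. Viability is then taken from ATP-driven luminescence following a 30 min room-temperature CellTiter-Glo step.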

[5] = qHTS assay to test for compound auto fluorescence at 535 nm (green) in HepG2 cells (AID 720675)
[6] = qHTS assay to test for compound auto fluorescence at 460 nm (blue) in HEK293 cells (AID 720678)
Method in brief: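 Cells were seeded and left to adhere for 4-5 hr at 37C. Compounds were then pin-transferred. After an overnight incubation at 37C under 5% CO2, intrinsic fluorescence at 405/460 nm was measured and referenced to triamterene.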

[7] = qHTS assay to test for compound auto fluorescence at 590 nm (red) in HEK293 cells (AID 720679)
Method in brief: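 Each well held 2,000 HEK293 cells in medium containing 10% dialyzed FBS. Following 4-5 hr attachment at 37C, 23 nL test compound or DMSO was added; plates sat overnight, and red fluorescence (540/590nm) was recorded.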

[8] = qHTS assay to test for compound auto fluorescence at 535 nm (green) in HEK293 cells (AID 720680)
[9] = qHTS assay to test for compound auto fluorescence at 460 nm (blue) in HEK293 cell free culture (AID 720681)
Method in brief: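 Test compounds were pinned into cell-free culture medium (DMEM with 10% FBS) and fluorescence was read directly at Ex/Em 405/460 nm. Signals were expressed as fluorescence equivalents of triamterene, with DMSO vehicle as control.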

[10] = qHTS assay to test for compound auto fluorescence at 535 nm (green) in HEK293 cell free culture (AID 720682)
Method in brief: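 Measurement is a direct plate read of green fluorescence (485 nm in, 535 nm out) after compound addition to serum-supplemented DMEM lacking cells, with fluorescein used to express intensities.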

[11] = qHTS assay to test for compound auto fluorescence at 590 nm (red) in HepG2 cell free culture (AID 720684)
Method in brief: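 Measured in medium alone (MEM containing 10% FBS) following pintool addition of compound; emission at 590 nm with 540 nm excitation, referenced to Rose Bengal sodium.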

[12] = qHTS assay to test for compound auto fluorescence at 460 nm (blue) in HepG2 cell free culture (AID 720685)
Method in brief: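 Compound (23 nL) or DMSO pinned into cell-free MEM with 10% FBS; blue fluorescence read at 405/460 nm excitation/emission, expressed as auto-fluorescence equivalency to triamterene.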

[13] = qHTS assay to test for compound auto fluorescence at 535 nm (green) in HepG2 cell free culture (AID 720686)
[14] = qHTS assay to test for compound auto fluorescence at 460 nm (blue) in HepG2 cells (AID 720687)
Method in brief: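 Cells (2,000/well in MEM with 10% FBS) attached overnight at 37 C, then were exposed to compound or DMSO for 1 hr at 37 C, 5% CO2. Fluorescence read at Ex/Em 405/460 nm, expressed as triamterene-equivalent signal.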

[15] = target: Glucocorticoid receptor (Homo sapiens) (UniProt P04150); test: qHTS assay to identify small molecule antagonists of the glucocorticoid receptor (GR) signaling pathway (AID 720692; active means well fitted inhibition curve with a large enough effect in the signal ratio in the repeat runs, not every such curve was filed as active; the % refers to the signal ratio)
Sequence of Glucocorticoid receptor (Homo sapiens) (P04150 whole entry, looked up): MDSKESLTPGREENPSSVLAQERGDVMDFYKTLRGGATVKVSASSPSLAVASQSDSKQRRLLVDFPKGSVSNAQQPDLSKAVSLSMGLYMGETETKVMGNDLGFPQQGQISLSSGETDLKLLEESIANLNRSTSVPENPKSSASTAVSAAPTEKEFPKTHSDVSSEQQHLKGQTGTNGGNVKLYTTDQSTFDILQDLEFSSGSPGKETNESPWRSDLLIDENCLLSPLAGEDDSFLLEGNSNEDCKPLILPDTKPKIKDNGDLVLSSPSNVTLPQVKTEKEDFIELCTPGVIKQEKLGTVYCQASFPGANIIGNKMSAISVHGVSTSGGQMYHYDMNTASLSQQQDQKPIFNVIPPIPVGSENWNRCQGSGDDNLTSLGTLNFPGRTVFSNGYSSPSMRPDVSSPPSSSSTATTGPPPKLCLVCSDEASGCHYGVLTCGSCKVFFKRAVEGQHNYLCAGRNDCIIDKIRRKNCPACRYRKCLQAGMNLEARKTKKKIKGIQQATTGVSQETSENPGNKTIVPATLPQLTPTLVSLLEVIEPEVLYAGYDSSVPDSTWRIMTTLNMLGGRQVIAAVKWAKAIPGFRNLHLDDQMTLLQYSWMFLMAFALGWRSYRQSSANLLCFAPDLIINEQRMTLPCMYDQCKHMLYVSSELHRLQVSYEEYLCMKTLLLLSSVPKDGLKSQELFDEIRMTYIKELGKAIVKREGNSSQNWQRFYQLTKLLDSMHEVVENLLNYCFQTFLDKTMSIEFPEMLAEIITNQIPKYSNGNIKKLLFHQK
Method in brief: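 Cells plated, rested 4 h at 37 C/5% CO2; compounds in DMSO pin-transferred; dexamethasone added to 5 nM final; 18 h at 37 C; B/G FRET substrate added, 2 h room temperature; fluorescence measured.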

[16] = qHTS assay for small molecule disruptors of the mitochondrial membrane potential (AID 720635)
Method in brief: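 HepG2 cells (2,000/well) attached overnight at 37C, then took compound for 1 hr at 37C, 5% CO2. Mito-MPS dye was added for 30 min; fluorescence was read at 490/535 nm (monomers) and 540/590 nm (aggregates).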

[17] = qHTS assay to test for compound auto fluorescence at 590 nm (red) in HEK293 cell free culture (AID 720683)
Method in brief: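 Tox21 10K library compounds were pinned into cell-free DMEM with 10% FBS and fluorescence was read at excitation 540 nm. Activity is expressed as Rose Bengal sodium equivalency.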

[18] = target: Glucocorticoid receptor (Homo sapiens) (UniProt P04150); test: qHTS assay to identify small molecule agonists of the glucocorticoid receptor (GR) signaling pathway (AID 720691; active means well fitted activation curve with a large enough effect in the signal ratio in the repeat runs, not every such curve was filed as active; the % refers to the signal ratio)
Method in brief: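 Agonist mode in a HeLa line carrying a GRE-controlled beta-lactamase reporter. Compounds act for 18 h at 37 C before a 2 h room-temperature FRET substrate step and fluorescence reading.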

[19] = qHTS assay to test for compound auto fluorescence at 590 nm (red) in HepG2 cells (AID 720674)
Method in brief: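 Intrinsic compound fluorescence in the red window (Ex/Em 540/590 nm) is measured in attached HepG2 cells exposed for 1 hr, DMSO vehicle as baseline, benchmarked to Rose Bengal sodium.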

Measured: Potency

C=CCOC(=O)CCCCCC
not listed: [16] | [17] | [18] | [19]
inactive: all other assays above

CN(C)CCN(C)CCO
not listed: [9] | [15] | [19]
inactive: all other assays above

CC(=O)CCC1=C(C)CCCC1(C)C
not listed: [9] | [10]
inactive: all other assays above

O=C1CCC(=O)N1Cl
not listed: [9] | [15] | [16]
inactive: all other assays above

CCCCCCCCCCCCCBr
not listed: [12] | [13] | [15] | [16] | [17] | [18]
inactive: all other assays above

COc1nc(N)nc2nc[nH]c12
not listed: [16]
inactive: all other assays above

CC(C)Cn1cnc2c1c(=O)n(C)c(=O)n2C
not listed: [9] | [15] | [19]
inactive: all other assays above

CCC(C)C(C)=O (centres undefined)
not listed: [4] | [15] | [16]
inactive: all other assays above

C[C@]12CCC(=O)C=C1CC[C@H]1[C@@H]3CC[C@](O)(C(=O)CO)[C@@]3(C)C[C@H](O)[C@@]12F
not listed: [2] | [4] | [5] | [9] | [13] | [15] | [18]
inactive: all other assays above

— PubChem BioAssay (Tox21)
